# Source: PubChem BioAssay (NCI)
# Compounds without any hit were thinned out: in the full panel of roughly 83,000, 20% have a hit.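 Results are percent growth after 48 hours of single-concentration exposure. 100 means growth as in untreated cells, lower positive values show inhibition; negative values down to -100 show cell death.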 A number with no mark means an inactive call. The source made the active and inactive calls. Rule for the calls: active = growth percent below 10; inactive = the rest.
# Experiments:
# Experiment in all cases: NCI-60 one-dose screen, 48 h (100 = growth as untreated, 0 = no growth, -100 = all killed)
# Conditions in all cases: 10 µM unless noted
# SK-MEL-2 melanoma = test system: SK-MEL-2 melanoma
# EKVX NSCLC = test system: EKVX NSCLC
# SN12C renal = test system: SN12C renal
# UO-31 renal = test system: UO-31 renal
# TK-10 renal = test system: TK-10 renal
# ACHN renal = test system: ACHN renal
# CAKI-1 renal = test system: CAKI-1 renal
# A498 renal = test system: A498 renal
# CCRF-CEM leukemia = test system: CCRF-CEM leukemia
# MOLT-4 leukemia = test system: MOLT-4 leukemia
# SR leukemia = test system: SR leukemia
# RPMI-8226 leukemia = test system: RPMI-8226 leukemia
# OVCAR-8 ovarian = test system: OVCAR-8 ovarian
# OVCAR-5 ovarian = test system: OVCAR-5 ovarian
# OVCAR-4 ovarian = test system: OVCAR-4 ovarian
# SK-OV-3 ovarian = test system: SK-OV-3 ovarian
# IGROV1 ovarian = test system: IGROV1 ovarian
# OVCAR-3 ovarian = test system: OVCAR-3 ovarian
# HS 578T breast = test system: HS 578T breast
# NCI/ADR-RES ovarian = test system: NCI/ADR-RES ovarian
Compound,growth (SK-MEL-2 melanoma),growth (EKVX NSCLC),growth (SN12C renal),growth (UO-31 renal),growth (TK-10 renal),growth (ACHN renal),growth (CAKI-1 renal),growth (A498 renal),growth (CCRF-CEM leukemia),growth (MOLT-4 leukemia),growth (SR leukemia),growth (RPMI-8226 leukemia),growth (OVCAR-8 ovarian),growth (OVCAR-5 ovarian),growth (OVCAR-4 ovarian),growth (SK-OV-3 ovarian),growth (IGROV1 ovarian),growth (OVCAR-3 ovarian),growth (HS 578T breast),growth (NCI/ADR-RES ovarian)
COc1ccc(N2CCC(=O)NC2=S)cc1,102%,102%,98.3%,86.5%,100%,104%,95.4%,108%,111%,105%,116%,105%,106%,102%,106%,103%,108%,109%,98.7%,98%
O=C1c2cccc(NCCN=Cc3cc(O)ccc3O)c2C(=O)c2c(NCCN=Cc3cc(O)ccc3O)cccc21,20.9%,3.36% (active),-24.7% (active),-18% (active),-12.1% (active),0.31% (active),-37.1% (active),-48.6% (active),-58.7% (active),-53.1% (active),40.4%,-60.1% (active),7.56% (active),-28.1% (active),-47% (active),73.4%,-6.03% (active),-48.8% (active),-37.6% (active),42.9%
COc1ccc2nc(NC(=O)CSc3nnc4n3S(=O)(=O)c3ccccc3N4C)sc2c1,50.6%,106%,99.5%,-72.5% (active),140%,100%,98.3%,121%,4.33% (active),71.5%,65.1%,74.1%,84.6%,97.5%,107%,136%,12.9%,112%,89.8%,98.5%
OB(O)c1cccc(-c2nc3ccc4[nH]ncc4c3c3c2CCCC3)c1,81.1%,65.6%,48.8%,35.1%,29.3%,38%,-11.5% (active),15.2%,32.2%,28.7%,32.2%,53%,48.7%,78.3%,80.2%,7.93% (active),47.2%,73.9%,0.588% (active),87.6%
O=C(OCc1ccc2cccc(O)c2n1)N1CCN(C(=O)c2cc3cc(F)ccc3[nH]2)CC1,-59.7% (active),-87.8% (active),-90.8% (active),-100% (active),-97.1% (active),-99.8% (active),-97.8% (active),17.5%,3.76% (active),-16.9% (active),-9.28% (active),-26.1% (active),-40.6% (active),-84.5% (active),-71.8% (active),54.3%,-91.4% (active),-79.3% (active),-21.2% (active),-21.5% (active)
CC1=Nc2cnc(Nc3ccc(OCCN4CCCCC4)cc3)nc2Nc2ccccc21,50.2%,78.3%,49.2%,11%,64.2%,27.1%,17.2%,-9.49% (active),70.2%,25.4%,33.7%,62.7%,72.9%,70.7%,53%,34.8%,14.7%,68.9%,33.6%,69.8%
CCN(CC)CCSc1nc(-c2ccccc2)c(C#N)c(=O)[nH]1,97%,91.8%,116%,110%,128%,112%,99.8%,208%,150%,105%,92.3%,119%,111%,108%,154%,90.8%,117%,116%,63.5%,58%
Oc1ccc(CCn2c(O)c(/C=C3\CN=c4ccccc4=N3)sc2=S)cc1,91.5%,80.8%,47.5%,28.9%,30.8%,54.3%,34.3%,37.3%,7.79% (active),35.9%,20.9%,33.8%,86.8%,95.6%,80.5%,79.5%,39.9%,44.7%,68.5%,65.7%
O=C(Cn1cc(CN2CCCCCC2)nn1)Nc1ccc2c(ccn2Cc2ccccc2)c1,93.2%,96.1%,101%,54.4%,92.2%,107%,87.6%,95.2%,1.87% (active),89.9%,36.8%,64.3%,98.4%,105%,87%,82.7%,94%,95.7%,88.5%,102%
N=C(N)c1ccc(-c2ccc(-c3ccc(Cl)cc3)s2)nc1,103%,59.1%,52.5%,44.6%,103%,-75.9% (active),-65% (active),84.5%,-45.8% (active),-57.8% (active),1.7% (active),-24.6% (active),-31% (active),-28% (active),18.1%,86.7%,-79.2% (active),-93% (active),67.5%,67.4%
CCOC(=O)CSc1ncnc2c1c(-c1ccccc1)c(-c1ccccc1)n2-c1ccc(C)cc1,82.4%,43.9%,64.3%,73.4%,78.5%,90.7%,75.6%,75.2%,67%,67.4%,80.4%,37.8%,54.5%,93.8%,80.4%,56%,79.9%,66.4%,81.7%,98.4%
C=CCc1c2c(c(OC)c3ccoc13)C(=O)/C(=C/c1ccccc1OC)O2,58.4%,60.6%,62.1%,65.7%,52.9%,59.3%,38.4%,46.2%,37.5%,45.8%,48%,29.2%,39.1%,114%,69.7%,79.6%,54.8%,40.6%,58.1%,35.2%
O=C(c1ccccc1)C1C(=O)N2C(=S)N(c3ccccc3)C(=O)C2C1c1ccc(Cl)cc1 (stereo not given),99.5%,100%,91.7%,66.8%,126%,91.8%,82.9%,81.9%,98%,102%,101%,103%,94.8%,102%,90.8%,88%,54.2%,95.6%,88.9%,96.4%
Cc1nc2sc(C(=O)Nc3ccccc3)c(N)c2cc1C(=O)c1ccccc1,49.9%,35.2%,81.5%,59.5%,54.7%,51.7%,35.6%,-3.88% (active),8.47% (active),31.6%,8.32% (active),38%,56%,59%,63%,4.72% (active),56.8%,29.2%,13%,37.8%
COc1ccc(-c2cn(-c3cc(OC)c(OC)c(OC)c3)c(=O)n2C(C)=O)cc1,86.3%,91%,91.3%,84.3%,98.9%,87.1%,12.1%,68.3%,91.7%,75.1%,22.2%,95.9%,94.5%,84.5%,84.9%,104%,77.7%,109%,93.4%,98.5%
